# How the values were obtained:
# CHO = assay: % viability of CHO cells (MTT); higher = less toxic; conditions: 48 h
# How it was run: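 Viability was given as a percentage of untreated cells and measured colorimetrically by the tetrazolium (MTT) assay. Before this, CHO cells at 10^6 cells/well in 200 µL attached overnight, then received fresh medium containing compound at 2 or 20 µM for 48 h.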
# HepG2-A16-CD81 = assay: % inhibition of HepG2 viability (CellTiter-Glo); higher = more toxic; conditions: 5 µM
# [1] = test system: Plasmodium falciparum NF54 stage IV/V gametocytes; assay: % inhibition of gametocyte viability (PrestoBlue); higher = more inhibition; conditions: 48 h
# How it was run: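 Values are percent inhibition of gametocyte viability, normalised to vehicle and kill controls in a single run. Stage IV/V NF54 gametocytes (2% gametocytaemia, 5% haematocrit, 100 µL/well) were held with compound at 1 or 5 µM for 48 h at 37 °C, stationary and hypoxic. Viability was read as 612 nm fluorescence on 70 µL of supernatant after a 2 h incubation with 10 µL PrestoBlue.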
# [2] = test system: Plasmodium falciparum NF54 asexual blood stage; assay: % inhibition of asexual blood stage proliferation (pLDH); higher = more inhibition; conditions: 72 h
# How it was run: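 Using 96-well plates, the screen was run twice on separate occasions with Plasmodium falciparum NF54 ring-stage cultures at 1% haematocrit and 2% parasitaemia. Each culture was exposed to compound at 2 or 20 µM for 72 h at 37 °C under a gas mix of 4% CO2, 3% O2 and 93% N2. After incubation, the parasite lactate dehydrogenase assay was read colorimetrically at 620 nm. From this readout, percent inhibition of asexual proliferation was derived against control wells.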
# [3] = test system: Plasmodium falciparum NF54 stage IV/V gametocytes; assay: % inhibition of gametocyte viability (ATP bioluminescence); higher = more inhibition; conditions: 24 h
# How it was run: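 Viability of stage IV/V NF54 gametocytes is given as percent inhibition, normalised to control wells in a single run. Gametocytes enriched on density gradients were seeded at 30,000 per well in 96-well plates with compound at 1 or 5 µM and held at 37 °C for 24 h. ATP was then read with the Promega BacTiter Glo bioluminescence system.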
# [4] = test system: Plasmodium falciparum NF54 stage IV/V gametocytes; assay: % inhibition of gametocyte viability (luciferase reporter); higher = more inhibition; conditions: 48 h
# How it was run: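 Percent inhibition came from luminescence and was normalised to controls in a single run. Gametocytes (stage IV/V, NF54-Pfs16-GFP-Luc line, 2% gametocytaemia, 2% haematocrit) were treated with compound at 1 or 5 µM and incubated for 48 h at 37 °C without agitation under hypoxia. Readings used 30 µL lysate with 30 µL Promega luciferin substrate on a GloMax-Multi+ reader, integrating for 10 s.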
# [5] = test system: Plasmodium berghei ANKA liver stage in HepG2-A16-CD81; assay: % inhibition of liver stage parasite viability (luciferase); higher = more inhibition; conditions: 5 µM; 48 h
# Method: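 Single-concentration screen of the MMV Pandemic Response Box. P. falciparum NF54 asexual blood stages: pLDH assay, 72 h at 37 °C, 2 and 20 µM, n=2. Stage IV/V gametocytes (NF54): luciferase reporter (NF54-Pfs16-GFP-Luc, 48 h), ATP bioluminescence (24 h) and PrestoBlue (48 h) at 1 and 5 µM, n=1. P. berghei liver stage (luciferase in HepG2-A16-CD81, 48 h post infection) at 5 µM, n=4. All normalised to DMSO and kill controls as % inhibition.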
# 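Wherever % inhibition of HepG2 viability (CellTiter-Glo) is given: HepG2-A16-CD81 hepatoma cells plated as in the liver-stage assay but without sporozoites, with DMSO wells as negative and 25 µM puromycin as positive control.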
Structure (SMILES),% viability of CHO cells (CHO; 2 µM),% viability of CHO cells (CHO; 20 µM),% inhibition of HepG2 viability (HepG2-A16-CD81),% inhibition of gametocyte viability ([1]; 1 µM),% inhibition of gametocyte viability ([1]; 5 µM),% inhibition of asexual blood stage proliferation ([2]; 2 µM),% inhibition of asexual blood stage proliferation ([2]; 20 µM),% inhibition of gametocyte viability ([3]; 1 µM),% inhibition of gametocyte viability ([3]; 5 µM),% inhibition of gametocyte viability ([4]; 1 µM),% inhibition of gametocyte viability ([4]; 5 µM),% inhibition of liver stage parasite viability [5]
C[C@H](Cn1cnc2c(N)ncnc21)OCP(=O)(O)O,89.8%,99.9%,-1.34%,10.5%,17.7%,-36.5%,46.2%,5.56%,< 0%,9.2%,< 0%,9.32%
N#CCN1C(=O)COc2cc(F)c(N3C(=O)c4ccccc4C3=O)cc21,91.1%,99.3%,-3.69%,3.4%,2.45%,8.98%,14.8%,< 0%,< 0%,< 0%,14.5%,14.6%
COCCn1cnc2c(=O)[nH]c(Nc3ccccc3)nc21,103%,63.9%,5.25%,< 0%,0.985%,28.3%,62.8%,7.08%,5.85%,14.5%,5.09%,7.54%
Cc1onc(-c2ccccc2)c1-c1ccc(S(N)(=O)=O)cc1,120%,106%,-1.58%,12.1%,41.6%,48.8%,77.5%,1.41%,< 0%,0.106%,< 0%,4.19%
COc1ccc(CNC(=O)C2CCN([C@H](C)c3cccc4ccccc34)CC2)cc1,128%,70.1%,0.399%,< 0%,11%,79.1%,64.2%,8.45%,8.31%,12.8%,< 0%,19.6%
Oc1cccc(C(Nc2nccs2)c2ccc3cccnc3c2O)c1 (centres undefined),57.5%,42.1%,9.72%,24.1%,65.5%,80%,91.8%,< 0%,59.3%,7.2%,57.3%,20.6%
CCCCC(CC)CNC(=N)NC(=N)NCCCCCCNC(=N)NC(=N)NCC(CC)CCCC (centres undefined),101%,124%,57.5%,44.5%,79.2%,92.1%,87.5%,66.4%,93.8%,98.7%,100%,74%
C[C@H](c1cccc2ccccc12)N(C)Cc1ccccc1,98.5%,116%,0.334%,6.61%,7.59%,9.39%,18.9%,< 0%,< 0%,< 0%,< 0%,19.1%
NCCCc1ccccc1C(=O)Nc1ncc([N+](=O)O)s1,104%,62.7%,0.282%,32.9%,23.9%,-16.4%,-1.52%,0.0401%,< 0%,< 0%,< 0%,7.1%
COc1ccc(SC(=O)N[C@H](CCC(=O)O)C(=O)O)cc1,114%,122%,3.46%,< 0%,58.8%,58.1%,103%,< 0%,6.16%,23.9%,62.8%,19.9%
CCC(C)(C)c1ccc(CC(C)CN2C[C@@H](C)O[C@@H](C)C2)cc1 (some centres undefined),100%,124%,-1.79%,< 0%,4.53%,89.6%,82%,< 0%,< 0%,< 0%,< 0%,40.5%
CC(=O)Oc1ccccc1C(=O)Nc1ncc([N+](=O)[O-])s1,91.3%,111%,3.62%,14.9%,28.5%,14.2%,71.2%,10.5%,5%,0.222%,17.6%,65.9%
C=C[C@]1(C)C[C@@H](OC(=O)CS[C@@H]2C[C@H]3CC[C@@H](C2)N3C)[C@]2(C)[C@H](C)CC[C@]3(CCC(=O)[C@H]32)[C@@H](C)[C@@H]1O,77.8%,48.9%,7.56%,< 0%,2.51%,68.8%,104%,1.57%,7.83%,< 0%,< 0%,53%
O=c1ccc2ncc(=O)n3c2n1CC3CN1CCC(NCc2cc3c(cn2)OCCC3)CC1 (centres undefined),124%,97.3%,6.64%,< 0%,28.4%,12.5%,40.4%,0.762%,< 0%,< 0%,< 0%,23.7%
CN(C)[C@@H]1C(=O)C(C(N)=O)=C(O)[C@@]2(O)C(=O)C3=C(O)c4c(O)c(NC(=O)CN5CCCC5)cc(F)c4C[C@H]3C[C@@H]12,99.3%,125%,21%,13.1%,< 0%,72.1%,88%,< 0%,< 0%,< 0%,< 0%,-4.53%
COc1ccc(COc2cc3oc(=O)c4cc(C(C)O)ccc4c3cc2OC)cc1 (centres undefined),81.5%,74.4%,6.8%,11%,11.6%,35.7%,80.4%,6.77%,< 0%,< 0%,< 0%,8.21%
N[C@@H]1CN(c2c(F)cc3c(=O)c(C(=O)O)cn([C@@H]4C[C@@H]4F)c3c2Cl)CC12CC2,94.4%,69.3%,-1.55%,< 0%,10.3%,36.2%,99.6%,< 0%,< 0%,0.138%,< 0%,-19.2%
CC(=O)N1c2ccccc2NC2=C(C(=O)CC(C)(C)C2)C1c1ccc(OCc2ccccc2)cc1 (centres undefined),119%,85.5%,-5.09%,27.1%,24.2%,-13.1%,76.9%,1.11%,3.14%,9.92%,< 0%,27.4%
CC(C)(C)c1cc(CCC(=O)N2CCC2)cc(C(C)(C)C)c1O,94.2%,74.4%,0.292%,< 0%,< 0%,4.95%,69.6%,< 0%,< 0%,< 0%,< 0%,21.9%
Cc1c(F)cccc1NC(=O)Nc1ccc(Cl)c(S(=O)(=O)[C@H]2CCCNC2)c1O,115%,118%,-8.8%,< 0%,< 0%,15.9%,41.5%,8.93%,< 0%,0.356%,< 0%,13.1%
CC(C)Nc1nc2cc(Cl)c(Cl)cc2n1[C@H]1O[C@@H](CO)[C@H](O)[C@@H]1O,71.9%,56.9%,-5.75%,17.6%,14%,66.8%,55.9%,< 0%,< 0%,< 0%,< 0%,12.5%
N=C(N)c1ccc(COc2ccc(Cl)cc2)cc1,103%,102%,2.38%,< 0%,11.4%,11.1%,89.9%,0.321%,4.27%,< 0%,< 0%,-17.2%

# Source: the supplement of paper PMC7801607
